Assay outcomes from PubChem.
IP6K1 inhibitor: Primary qHTS assay for small molecule inhibitors of Inositol hexaphosphate kinase 1 (IP6K1) | Inositol hexakisphosphate kinase 1 (Homo sapiens), Q92551 | IP6K1 kinase, ADP-Glo luminescence, 2 h; stronger effect = lower value | AID 1645851, 2021 | activity change, % (series mostly up to about 58 µM) | 0.81% of 140,000 active; in the data active = activity change below about -25%; also: % is scaled to controls: 0 for no effect and ±100 for the full control effect
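ADP-Glo luminescence measures ADP made by human IP6K1 during a 2 h RT reaction with ATP/IP6 (mix at 1.3 mM/130 uM); top library doses 57.5 and 19.1 uM final.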
SNCA expr inh: Primary qHTS assay for inhibitors of alpha-synuclein gene (SNCA) expression; HEK-293 SNCA-luciferase knock-in, luminescence, 24 h; 0.17% of 140,000 active; AID 1671194, 2021; Potency, µM (top dose mostly 57.2 µM), for the others: at the highest dose activity change, negative = inhibition, most hits filed as inhibitors;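 also: potency is read from the fitted curve at half-maximal effect; plate controls were DMSO cells for no effect and cell-free wells for full effect; nearly all actives have a fitted effect of over 45% in size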
KDM5B inh: Primary screen for KDM5B Histone Demethylases FDH-coupled qHTS | Potency, µM (highest dose often 57.7 µM), most hits filed as inhibitors | 2.6% of 220,000 active | KDM5B demethylase, FDH-coupled NADH fluorescence (FDH is formaldehyde dehydrogenase); also: potency is read from the fitted curve at half-maximal effect; 0% is about no effect; nearly all actives have a fitted effect of over 70% in size
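Compound dilutions met 200 nM (final) KDM5BΔAP for 10 min at room temperature before substrate addition. The substrate mix held 12.5 µM H3K4me3 with cofactors 25 µM α-ketoglutarate and 50 µM Fe²⁺. NADH signal gain over 30 min defined activity.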
HEK293 viab: GF-AFC viability counterscreen for inhibitors of alpha-synuclein gene (SNCA) expression. HEK-293-SNCA-luc viability, GF-AFC fluorescence, 24 h. 0.12% of 150,000 active. AID 1671193, 2021. Potency, µM (titrated, usually from 57.1 µM), for inactives: top-dose activity change, negative = cytotoxicity, most hits filed as cytotoxic;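 also: potency is read from the fitted curve at half-maximal effect; 0% = DMSO-treated cells and -100% = medium-only wells without cells; nearly all actives have a fitted effect of over 30% in size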
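Cytotoxicity counterscreen: after 24 h compound treatment of genome-edited SNCA-luciferase HEK-293 cells, live-cell protease substrate GF-AFC read by fluorescence after 30 min; activity scaled between DMSO (0%) and medium-only (-100%), curves Hill-fitted.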
Numbers without * were called inactive; [ ] = remark or other dose. This is a sample that favours compounds with a hit; in the whole collection about 3% have one here. Unless noted, calls follow the shape of the dose curve; as a rule, active = well fitted curve in the direction sought with a large enough effect; inconclusive = small, poorly fitted or top-dose-only effect, or another doubt; inactive = no such curve, though single readings can be large; an effect the other way counts as inactive or inconclusive.

Results for COc1ccc(-n2nc(C)c([C@@H]3C=C[C@@H](NCc4ccccc4)C3)c2C)cc1 ?
IP6K1 inhibitor: -11; SNCA expr inh: 13%[87.6 µM]; KDM5B inh: inconclusive; HEK293 viab: -19%[87.6 µM]

How did CN1CCC2(C1)CN(Cc1ccccc1)c1ccc(C(=O)NCCOc3ccccc3)cc12 (stereo not given) do in these assays?
IP6K1 inhibitor: -1; SNCA expr inh: 20%; KDM5B inh: 28µM*; HEK293 viab: 4%

Results for CC(C)n1cc(-c2cc(C(=O)N(C)Cc3cccnc3)c3cc(F)ccc3n2)cn1 ?
IP6K1 inhibitor: -7; SNCA expr inh: 3%; KDM5B inh: 25µM*; HEK293 viab: -11%

How did NC(=O)c1cc2c(nc1N1CCC3(CCCN(CC4CCC4)C3)C1)CCC2 (stereo not given) do in these assays?
IP6K1 inhibitor: 20; SNCA expr inh: -13%; KDM5B inh: 25µM*; HEK293 viab: -5%

How did Cc1cc(C)n2nc(C)c(C(=O)N3CCCC(c4cccc(C(=O)O)c4)C3)c2n1 (stereo not given) do in these assays?
IP6K1 inhibitor: -9; SNCA expr inh: -13%; KDM5B inh: 32µM*; HEK293 viab: -4%

What do the screens show for `CCn1c(SC(C)C(=O)Nc2cccc(F)c2)nc2ccccc2c1=O` (stereo not given)?
KDM5B inh: inactive

Results for COc1ccc(C(=O)Nc2ccc(-c3noc([C@@H]4CCCN4Cc4ccc(Cl)cc4)n3)cn2)cc1 ?
IP6K1 inhibitor: -11; SNCA expr inh: -5%; KDM5B inh: 32µM*; HEK293 viab: -4%

Results for COC(=O)C(NC(=O)c1ccccc1OC)(Nc1nc(C2CC2)cs1)C(F)(F)F (stereo not given) ?
KDM5B inh: inactive

Results for C=CCN1Cc2cc(F)ccc2N(CC(O)COc2ccc(OC)cc2)CCC1=O (stereo not given) ?
IP6K1 inhibitor: -8

Results for COc1ccc(CNC(=O)C2CCCN2Cc2ccc(-c3cccc(OC)c3)cc2)cc1 (stereo not given) ?
IP6K1 inhibitor: 10; SNCA expr inh: -11%; HEK293 viab: 3%

What do the screens show for `COc1cccc(-c2nc3ccccc3c(=O)o2)c1`?
KDM5B inh: inactive

What do the screens show for `O=C(NCc1ccc(Cl)cc1)C1CCN(c2ccnc3ccnn23)CC1`?
IP6K1 inhibitor: -1; SNCA expr inh: -18%; HEK293 viab: 8%

Results for CCc1noc(-c2cccn3c(CNC(=O)Cc4ccc(Cl)cc4)nnc23)n1 ?
IP6K1 inhibitor: -2; SNCA expr inh: 7%; KDM5B inh: 25µM*; HEK293 viab: -6%

How did O=C(NCCNc1cccnc1)C1CCC(=O)N(Cc2ccc(Cl)cc2)C1 (stereo not given) do in these assays?
IP6K1 inhibitor: -14; SNCA expr inh: 4%; KDM5B inh: 11µM*; HEK293 viab: -12%

How did CC(O)c1cc2n(n1)CCN(Cc1cc(=O)n3nc(C4CC4)sc3n1)C2 (stereo not given) do in these assays?
IP6K1 inhibitor: -1; SNCA expr inh: -8%; KDM5B inh: 25µM*; HEK293 viab: 7%

How did Cc1nn2c(c1-c1ccccc1[S+](C)(=O)[O-])N(Cc1ccc(C(=O)O)s1)CCC2 do in these assays?
IP6K1 inhibitor: 28; SNCA expr inh: 4µM*; KDM5B inh: inconclusive; HEK293 viab: inconclusive

Results for Nc1ncccc1CN1CC(COc2ccccc2)C2(C1)CN(c1ccccc1)C2 (stereo not given) ?
IP6K1 inhibitor: -13; SNCA expr inh: inconclusive; KDM5B inh: inconclusive; HEK293 viab: -17%[87.6 µM]

What do the screens show for `O=C(Nc1ccc(S(=O)(=O)N(Cc2ccccc2)c2ccccc2)cc1)c1ccccc1F`?
IP6K1 inhibitor: 21; SNCA expr inh: -7%; KDM5B inh: inactive; HEK293 viab: -5%

How did COc1cc(-c2ccnc3nc(C4CCC4)nn23)cc(OC)c1OC do in these assays?
IP6K1 inhibitor: -6; SNCA expr inh: 5%; KDM5B inh: 22µM*; HEK293 viab: 0%

What do the screens show for `O=C(Nc1ncc(Cc2cccc(Cl)c2)s1)C1CCCCC1`?
KDM5B inh: inactive

Results for C#CCNC(=O)C[C@@H]1CCN(C(=O)Nc2cccc(C(=O)OCC)c2)C[C@@H]1CC ?
IP6K1 inhibitor: -1; SNCA expr inh: -8%[87.6 µM]; KDM5B inh: 16µM*; HEK293 viab: 8%[87.6 µM]

Results for O=C(Cc1ccc(F)cc1)NCc1nnc2ccc(-c3ccc(Cl)cc3)nn12 ?
IP6K1 inhibitor: 14; SNCA expr inh: -9%; KDM5B inh: inconclusive; HEK293 viab: -7%

What do the screens show for `CC(C)NC(=O)N1Cc2ccccc2OC2(CCN(C(=O)c3cccc4[nH]ccc34)CC2)C1`?
IP6K1 inhibitor: -4; SNCA expr inh: inconclusive; KDM5B inh: inactive; HEK293 viab: 0%

What do the screens show for `CSc1ccc(-c2ccc3c(c2)C(=O)N2CC[C@H](NC(=O)c4cccs4)C[C@H]2C(=O)N3)cc1`?
IP6K1 inhibitor: 7; SNCA expr inh: -8%; KDM5B inh: 28µM*; HEK293 viab: 4%

Results for Cc1ccccc1C(=O)N1CCCC(N2C(=O)c3c(c(C)nn3-c3ccccc3)C2C(C)C)C1 (stereo not given) ?
IP6K1 inhibitor: 9

How did Cn1cc(CN2Cc3c(cc(N4CCOCC4)nc3-c3cccc(F)c3)C2=O)cn1 do in these assays?
IP6K1 inhibitor: 12; SNCA expr inh: 0%[87.6 µM]; KDM5B inh: 35µM*; HEK293 viab: 6%[87.6 µM]

How did O=C1Nc2ccc(/C=C/c3ccccc3)cc2C(=O)N2C[C@H](O)C[C@@H]12 do in these assays?
IP6K1 inhibitor: 5; SNCA expr inh: 102%[87.6 µM]; KDM5B inh: 28µM*; HEK293 viab: -2%[87.6 µM]

What do the screens show for `COc1ccc(-c2nnc3ccc(NCCc4ccccc4)nn23)nc1`?
IP6K1 inhibitor: -19; SNCA expr inh: 17%[87.6 µM]; KDM5B inh: inactive; HEK293 viab: -2%[87.6 µM]

How did Cc1cc(C)c(CNC(=O)c2cc(-c3cnn(C)c3)cc3c2OCCN3C)c(=O)[nH]1 do in these assays?
IP6K1 inhibitor: -21; SNCA expr inh: 24%[87.6 µM]; KDM5B inh: 32µM*; HEK293 viab: -6%[87.6 µM]

Results for O=C(Nc1ccc(F)cc1)c1c[nH]c2cccnc12 ?
IP6K1 inhibitor: 15; SNCA expr inh: 78%[87.6 µM]; KDM5B inh: inactive; HEK293 viab: inconclusive

Results for COc1ccc(CN2CC(COc3ccccc3)C3(C2)CN(c2ccccc2)C3)cc1O (stereo not given) ?
IP6K1 inhibitor: -5; SNCA expr inh: inconclusive; KDM5B inh: 32µM*; HEK293 viab: inconclusive

What do the screens show for `Fc1cccc(Cc2noc(-c3nc(-c4ccc5c(c4)OCO5)no3)n2)c1`?
IP6K1 inhibitor: -2; SNCA expr inh: 21%; KDM5B inh: 25µM*; HEK293 viab: 6%

What do the screens show for `Cc1cc(C)n2nc(C(=O)N3CCCC4(CNC(=O)O4)C3)cc2n1` (stereo not given)?
IP6K1 inhibitor: -3; SNCA expr inh: inconclusive; KDM5B inh: 25µM*; HEK293 viab: 12%

How did Cn1c(=O)c2[nH]c(N3CCN(Cc4ccc(F)cc4)CC3)nc2n(C)c1=O do in these assays?
KDM5B inh: inactive
